This is an account of results in PubChem BioAssay (Tox21).

Inconclusive results are not listed. Calls of active or inactive are those of the source. Unless noted, calls follow the shape of the dose curve; as a rule, active = well fitted curve in the direction sought with a large enough effect in the repeat runs; inconclusive = weak or mixed curves; inactive = no such curve, though single readings can be large; an effect the other way counts as inactive or inconclusive.

Assay [1] in a line: qHTS assay to identify small molecule antagonists of the retinoid-related orphan receptor gamma (ROR-gamma) signaling pathway - cell viability counter screen (AID 1159520). Also: nearly all actives have a fitted effect of over 50% in size. The gist of the method: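 Tet-on ROR gamma CHO cells (1,000/well) were plated 4 hr, given compounds in DMSO for 2 hr at 37 C, then induced with 1 uM final doxycycline for 16 hr. Viability was read as ATP by CellTiter-Glo luminescence after 30 min.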
In general terms: Quantitative high-throughput screening tests each substance at several concentrations.

For assay [2], the target named is Nuclear receptor ROR-gamma (Homo sapiens) (UniProt P51449). The assay is described as follows: qHTS assay to identify small molecule antagonists of the retinoid-related orphan receptor gamma (ROR-gamma) signaling pathway (AID 1159521; also: top concentration of the series differs between compounds; nearly all actives have a fitted effect of over 50% in size). Summed up: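 Antagonist read-out: drop in luminescence (ONE-Glo) from an RORE-LUC reporter in CHO cells with doxycycline-inducible ROR-gamma; 2 hr compound pretreatment, 1 uM doxycycline, 16 hr incubation at 37 C.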

Assay [3] in a line: qHTS assay to identify small molecule agonists of the AP-1 signaling pathway - cell viability counter screen (AID 1159525; calls by dose curve; also: nearly all actives have a fitted effect of over 55% in size). The gist of the method: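 Each titration point was normalised to DMSO and tetra n-octyl ammonium bromide controls. The read was Cell Titer Glo luminescence after 30 min at RT, following 5 h compound exposure of ME-180 AP-1-bla cells at 37 °C.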
The nature of assay [4]: qHTS assay to identify small molecule agonists of the AP-1 signaling pathway (AID 1159526; calls by dose curve).
For assay [5], the target named is Retinoic acid receptor RXR-alpha (Homo sapiens) (UniProt P19793). The assay is described as follows: qHTS assay to identify small molecule agonists of the RXR signaling pathway (AID 1159527; calls by dose curve; also: nearly all actives have a fitted effect of over 35% in size; also: potency is read from the fitted curve at half-maximal effect). The gist of the method:
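Agonist-mode beta-lactamase reporter assay: HEK 293T RXR-alpha-UAS-bla cells treated 16 hr at 37 C with compounds, 9-cis retinoic acid as positive control. LiveBLAzer FRET substrate, 405 nm excitation, 460/530 nm emission.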

Assay [6] can be described thus: qHTS assay to identify small molecule antagonists of the retinoid acid receptor (RAR) signaling pathway - cell viability counter screen (AID 1159551). Also: nearly all actives have a fitted effect of over 35% in size. Summed up:
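Viability of C3RL4 cells is quantified from ATP by luminescence after 6 h treatment at 37 C with compounds and 1 uM retinol.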

A short description of assay [7]: qHTS assay to identify small molecule antagonists of the retinoic acid receptor (RAR) signaling pathway (AID 1159552; also: nearly all actives have a fitted effect of over 50% in size). Summed up: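 Luminescent RARE reporter read-out in C3RL4 cells: 6 hr co-treatment at 37 C of test compounds with retinol at 1 uM final. Cells plated overnight beforehand; luciferase reagent incubated 30 min at room temperature before reading.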
Assay [8] can be described thus: qHTS assay to identify small molecule antagonists of the estrogen related receptor (ERR) signaling pathway from Tox21 library - cell viability counter screen (AID 1224834). Also: nearly all actives have a fitted effect of over 30% in size. Summed up:
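In this quantitative HTS format, ERR cells receive compounds in DMSO and are incubated for 17.5 h at 37 C. Live-cell protease activity is then detected with CellTiter-Fluor.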

Assay [9] in a line: qHTS assay to identify small molecule agonists of the RXR signaling pathway - cell viability counter screen (AID 1159529). Also: series mostly up to about 77 µM; nearly all actives have a fitted effect of over 50% in size. Summed up:
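CellTiter-Glo luminescence gave viability in the wells also read for beta-lactamase. Cells (RXR-alpha-UAS-bla HEK 293T, 2% charcoal-stripped FBS medium) had 5 hr plating, then 16 hr compound exposure at 37 C; tetraoctyl ammonium bromide served as positive control.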

Sequence of Retinoic acid receptor RXR-alpha (Homo sapiens) (P19793 whole entry, looked up): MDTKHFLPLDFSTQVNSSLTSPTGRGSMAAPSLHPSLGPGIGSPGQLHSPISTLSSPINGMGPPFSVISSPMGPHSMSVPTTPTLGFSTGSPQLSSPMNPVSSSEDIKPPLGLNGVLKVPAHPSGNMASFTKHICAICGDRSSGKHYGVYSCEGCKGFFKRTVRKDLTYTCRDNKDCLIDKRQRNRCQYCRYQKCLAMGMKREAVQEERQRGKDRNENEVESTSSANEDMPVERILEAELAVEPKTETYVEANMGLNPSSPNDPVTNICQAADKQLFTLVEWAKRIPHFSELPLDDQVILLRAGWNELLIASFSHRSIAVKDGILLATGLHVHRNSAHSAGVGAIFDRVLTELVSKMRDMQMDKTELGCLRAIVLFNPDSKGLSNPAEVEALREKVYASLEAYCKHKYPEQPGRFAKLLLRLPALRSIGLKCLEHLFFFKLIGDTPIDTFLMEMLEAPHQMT

`C[Si](C)O[Si](C)C`: the Potency result in [1], in [2], in assay [3], in assay [4], in assay [5] and in assay [6] was “inactive” in each case. Moreover, the Potency entry in assay [7] and in [8] was “inactive” in each case.
Regarding `Clc1cccnc1`, the Potency entry in assay [1], in assay [2], in assay [4], in [5], in [9] and in assay [6] was “inactive” throughout. Also, the Potency result in assay [7] and in assay [8] was “inactive” throughout.
Take `CCCCOCC`: the Potency result in [1], in assay [2], in assay [4], in assay [5], in assay [9] and in [6] was “inactive” in each case. The Potency entry in assay [7] and in assay [8] was “inactive” each time.
On to `CCC(C)c1ccccc1` (stereo not given), for which the Potency entry in [1], in assay [2], in [3], in assay [4], in assay [5] and in assay [6] was “inactive” throughout. Further, in assay [7], the Potency entry was “inactive”.
For `CCCCCCCC(=O)OCC`, the Potency entry in assay [1], in assay [2], in assay [4], in assay [5], in assay [9] and in assay [6] was “inactive” in each case. The Potency result in [7] and in [8] was “inactive” each time.
On to `CCOCN(C(=O)CS(=O)(=O)O)c1c(C)cccc1CC`, for which the Potency entry in [1], in [2], in assay [3], in assay [4], in assay [5] and in assay [6] was “inactive” each time. Moreover, the Potency entry in [7] and in assay [8] was “inactive” each time.
Take `CC(=O)c1ccccc1N`: the Potency entry in [1], in assay [2], in assay [3], in assay [4], in assay [5] and in assay [6] was “inactive” in each case. Also, the Potency entry in [7] and in assay [8] was “inactive” each time.
On to `CCOCOCC`, for which the Potency result in assay [1], in assay [2], in assay [3], in assay [4], in assay [5] and in [6] was “inactive” throughout. The Potency entry in assay [7] and in [8] was “inactive” each time.
`CCc1c(Br)c(Br)c(Br)c(Br)c1Br`: the Potency result in assay [1], in [2], in assay [3], in assay [4], in assay [6] and in [7] was “inactive” each time. In assay [8], the Potency entry was “inactive”. Further, the Potency in assay [5] is 38.9 µM (active).
For the compound `Cc1ccc(O)cn1`, the Potency entry in [1], in [2], in [4], in assay [5], in assay [9] and in [6] was “inactive” in each case. The Potency entry in assay [7] and in [8] was “inactive” throughout.
As to `C/C=C/C(=O)C1=C(C)CCCC1(C)C`, the Potency entry in assay [1], in [2], in assay [4], in [5], in assay [9] and in assay [6] was “inactive” throughout. The Potency entry in assay [7] and in [8] was “inactive” each time.
On to `CCCCCCCCCCCCCc1ccccc1`, for which the Potency entry in assay [1], in assay [2], in [4], in assay [5], in assay [9] and in assay [6] was “inactive” each time. Besides, the Potency entry in assay [7] and in assay [8] was “inactive” throughout.
